Experimental data reported in ChEMBL document CHEMBL3988442, “University of Dundee, Small-Polar-MMV Screening Library” (2021).
The whole screen tested about 38,000 compounds, of which about 1,200 (3.2%) showed an effect of 50% or more. The median lay at about -58%. For the sample, strong results were picked, then their nearest neighbours and some compounds at random.

These compounds were tested on Plasmodium falciparum (assay: Calibr Malaria Delayed Death Assay SOP). Conditions: concentration 4.99e-06 (unit not given; other assays of the set use mol/L).
Assay type: functional, organism-based
Set-up: scale not given: in the data most compounds retested in dose-response had high values

Compared with `Cc1ccc(CN2CC3(CCN(C(=O)Cc4ccc(Cl)cc4)C3)C2)o1`, `Cn1cc(CN2CCC3(CC2)CN(c2cccnc2)C(=O)CO3)cn1` is lower in “Percent Effect” value: -2.786% for the first, -97.96% for the second.

Compared with `CNC(=O)c1cc2c(nc1NCC(C)C)CCN(c1ccncn1)CC2.O=C(O)C(F)(F)F`, `Cn1cc(-c2cnc(N3CCOCC3)nc2)cc1C(=O)NCCC#N.O=C(O)C(F)(F)F` is lower in “Percent Effect” value: 13.05% for the first, -137.7% for the second.

First: CC(=O)Nc1ccc(-n2ccc3nc(N4CCCC4)ncc3c2=O)cc1
Second: Cc1ccc(C)c(-n2ccc3nc(N4CCCC4)ncc3c2=O)c1
The “Percent Effect” value of the first is higher: -5.195% for the first, -31.4% for the second.

First: COCCn1cnc2ccc(NC(=O)CCCn3cccn3)cc2c1=O
Second: CSc1nccn1-c1cccc(C(=O)NCCN2CCS(=O)(=O)CC2)c1
The “Percent Effect” value of the first is higher: -21.82% for the first, -149.1% for the second.

First: O=C(O)CN1CCC(c2ccccc2)C1 (stereo not drawn)
Second: CC(C)N1C[C@@H](CO)[C@H](c2ccccc2)S1(=O)=O
The “Percent Effect” value of the first is lower: -52.87% for the first, -2.146% for the second.

Compared with `Cc1ccc2nc(CN3CCN(C4CCCC4)C(=O)C3)cc(O)c2c1`, `Cc1cc(C)c2nc(CN3CC[C@@H](O)C3)cc(O)c2c1` is higher in “Percent Effect” value: -147.5% for the first, -11.32% for the second.

Compared with `Cc1cc(C)c2nc(CN3CCCC(c4cc[nH]n4)C3)cc(O)c2c1` (stereo not drawn), `Cc1cn2c(n1)C(CNCC1=Cc3cc(Cl)ccc3OC1)CCC2` (stereo not drawn) is higher in “Percent Effect” value: 52.56% for the first, 87.8% for the second.

Compared with `Cc1ccncc1NS(=O)(=O)c1ccc(Cl)s1`, `CCN(CC)S(=O)(=O)NC1CCCc2nc(-c3ccccc3)ncc21` (stereo not drawn) is higher in “Percent Effect” value: -120.5% for the first, -18.05% for the second.

Going from `O=C(c1cnn2c1OCCC2)N1CCN(C(=O)C2CCCO2)CC1` (stereo not drawn) to `O=C(NC1CCCCC1)c1cc(Br)cnc1N1CCCCC1`, the “Percent Effect” value rises from -54.26% to -52.51%.

Compared with `CC(C)(C(=O)NCC1CCN(Cc2cccnc2)C1)c1ccccc1` (stereo not drawn), `CC(C)(C(=O)NCC1CCN(Cc2ncc[nH]2)C1)c1ccccc1` (stereo not drawn) is lower in “Percent Effect” value: 51.87% for the first, -18.61% for the second.

Compared with `COC(C)(C)C(=O)NCC1CCN(Cc2cc3ccccc3[nH]2)C1` (stereo not drawn), `CCn1ncnc1CN1CCC(CNC(=O)c2cccc(C)c2)C1` (stereo not drawn) is lower in “Percent Effect” value: -53.37% for the first, -152.4% for the second.

Compared with `O=C(CCn1ccc2ccc(F)cc21)/N=c1\[nH]nc(C2CCCO2)s1` (stereo not drawn), `O=S(=O)(CC1CCCCO1)Nc1c(F)cccc1-n1cccn1` (stereo not drawn) is higher in “Percent Effect” value: -163.8% for the first, -6.246% for the second.

Going from `CCC(NC(=O)CNC(=O)OC)c1cc(F)ccc1F` (stereo not drawn) to `COc1cccc(Cn2ncnc2CNC(C)=O)c1`, the “Percent Effect” value rises from -47.96% to -17.74%.

Going from `CN1CCC2(CC1)C(=O)N(c1cccnc1)c1ccc(F)cc12.Cl` to `CC(C)N1CCC2(CC1)C(=O)N(c1cccnc1)c1ccc(F)cc12.Cl`, the “Percent Effect” value rises from 58.26% to 64.31%.

Going from `CC(=O)N1CCC2(CC1)C(=O)N(c1cccnc1)c1ccc(F)cc12` to `CC(C)N1CCC2(CC1)C(=O)N(c1cccnc1)c1c(F)cccc12.Cl`, the “Percent Effect” value rises from -45.42% to 48.28%.

First: CN1CCC2(CC1)C(=O)N(C)c1ccc(F)cc12.Cl
Second: CC(C)N1C(=O)C2(CCN(C)CC2)c2cc(F)ccc21.Cl
The “Percent Effect” value of the first is lower: -104.9% for the first, -16.08% for the second.

First: CC(=O)c1cc2ncc(C(=O)NC3CC3)cc2[nH]1
Second: N[C@H]1CN(C(=O)c2ccc3[nH]c(CO)nc3c2)C[C@@H]1c1ccccc1
The “Percent Effect” value of the first is lower: -111.2% for the first, -84.77% for the second.

Compared with `Cc1ccccc1N1CC2(CCN(S(=O)(=O)C3CC3)C2)CC1=O` (stereo not drawn), `CCc1ccccc1OCCN1CC[C@@]2(O)CCNC[C@H]2C1` is higher in “Percent Effect” value: -190.8% for the first, -93.81% for the second.

Going from `CC(=O)Nc1c(C)noc1/C=C\c1ccc(S(=O)(=O)N2CCCC2)cc1` to `Cc1cn2c(n1)C(CNCC1=Cc3ccccc3OC1)CCC2` (stereo not drawn), the “Percent Effect” value rises from 10.91% to 78.44%.

Compared with `Cc1cc(C)nc(N2CCCC(C(=O)Nc3n[nH]c(C(C)C)n3)C2)n1` (stereo not drawn), `Cc1nc(C)n(CC2CCCN(Cc3ncc(C(C)(C)C)o3)C2)n1` (stereo not drawn) is lower in “Percent Effect” value: -27.75% for the first, -87.32% for the second.

Going from `CCN1CCN(C2CCN(Cc3nnc(C4CC4)o3)CC2)C1=O` to `CCN1CCN(C2CCN(Cc3nnc(C(C)C)o3)CC2)C1=O`, the “Percent Effect” value falls from -106.8% to -127.6%.

Compared with `CCC1CCCCN1Cc1ncc(C(C)(C)C)o1` (stereo not drawn), `Cc1cnn(CC2CCCCN2Cc2ncc(C(C)(C)C)o2)c1` (stereo not drawn) is lower in “Percent Effect” value: 70.27% for the first, 9.696% for the second.

Compared with `Cc1nc(C)n(CC2CCCN2Cc2ncc(C(C)(C)C)o2)n1` (stereo not drawn), `Cc1nc(C)n(CC2CCCN2Cc2ncc(-c3ccccc3)o2)n1` (stereo not drawn) is lower in “Percent Effect” value: 60.71% for the first, 26.63% for the second.

First: CCN1CCN(C2CCN(Cc3ncc(C(C)(C)C)o3)CC2)C1=O
Second: CC(C)(C)c1cnc(CN2CCC(CO)CC2)o1
The “Percent Effect” value of the first is higher: 51.71% for the first, -57.31% for the second.

First: NC1CCCN(Cc2cccc(C(F)(F)F)c2)C1=O (stereo not drawn)
Second: CC(C)(C)c1cn2c(n1)C(CNCc1ccccn1)CCC2 (stereo not drawn)
The “Percent Effect” value of the first is lower: -34.65% for the first, 92.56% for the second.

First: N#CC1COCCN1C(=O)c1ccc2cc[nH]c2c1 (stereo not drawn)
Second: N#CC1CCCN(c2nc(-c3ccccc3)nc3c2CCNCC3)C1 (stereo not drawn)
The “Percent Effect” value of the first is lower: -76.07% for the first, 79.11% for the second.

Going from `COCCC1COC2(CCN(C(=O)c3cccn3C)CC2)C1` (stereo not drawn) to `COc1cc(C)ccc1OCCN1CC[C@@]2(O)CCNC[C@H]2C1`, the “Percent Effect” value rises from -157.5% to -90.26%.

First: CCCC1CCCN(Cc2csc(-c3cnn(C)c3)n2)CC1 (stereo not drawn)
Second: Cn1cc(-c2nc(CN3CCN(CCO)CC3)cs2)cn1
The “Percent Effect” value of the first is higher: 52.75% for the first, -64.62% for the second.

First: Cn1cc(-c2nc(CN3CCc4c(ncn4C4CC4)C3)cs2)cn1
Second: Cn1ccnc1CN1CCc2ncnc(N3CCCC(C#N)C3)c2CC1 (stereo not drawn)
The “Percent Effect” value of the first is higher: -33.38% for the first, -81.1% for the second.

Compared with `c1cnn(C2CN(c3nc(-c4ccncc4)nc4c3CCC4)C2)c1`, `C1=C(CNC2CCc3ncnn3C2)COc2ccccc21` (stereo not drawn) is higher in “Percent Effect” value: -81.86% for the first, -78.33% for the second.

First: CC(C)CNC(=O)c1cccc(Oc2ccc3nncn3n2)c1
Second: CCn1ncc2c1CCCC2NCC1=Cc2ccccc2OC1 (stereo not drawn)
The “Percent Effect” value of the first is higher: -53.64% for the first, -139.8% for the second.

First: O=C(C1CCOCC1)N1C[C@H](OCc2cccnc2)[C@H]2COC[C@H]21
Second: O[C@@H]1CN(CC2=Cc3cc(Cl)ccc3OC2)CC[C@H]1N1CCCCCC1
The “Percent Effect” value of the first is lower: -121.2% for the first, -10.35% for the second.

Going from `CCc1nc(CN2CCCN(C(=O)CCOC(C)C)CC2)cs1` to `CC(C)(C)c1ncc(CNCC2CCCn3ccnc32)s1` (stereo not drawn), the “Percent Effect” value rises from -60.5% to 11.38%.

First: CCN1CCOC(CNCc2ccccn2)C1 (stereo not drawn)
Second: Clc1ccc2c(c1)C=C(CNC1CCc3ncnn3C1)CO2 (stereo not drawn)
The “Percent Effect” value of the first is lower: -142.7% for the first, -63.09% for the second.
